Records with an inconclusive call do not appear. Activity calls are given as the source filed them. Unless noted, how the calls were made is not given here.
Assays:
[1] = qHTS Assay for Identifying Gametocytocidal Compounds (AID 743244; active means well fitted curve in the direction sought with a large enough effect; an effect the other way counts as inactive or inconclusive; further: potency means the concentration at half of the fitted maximal effect); details: P. falciparum 3D7 stage III-V gametocytes, alamarBlue, 72 h; max response: stronger effect = lower value
How it was run: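 Late gametocytes (III–V), P. falciparum 3D7; 72 h drug, then 24 h alamarBlue; resazurin reduction read by fluorescence.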

[2] = qHTS profiling for inhibitors of Plasmodium falciparum (3D7) proliferation (AID 743322);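 further: infected erythrocytes exposed to compound for 72 h before lysis; 100% = DMSO vehicle wells and 0% = 0.29 µM artemisinin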; details: P. falciparum 3D7 proliferation; at 28.7 µM (top of the series)
How it was run: (§1)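 Parasite DNA was quantified by SYBR Green I fluorescence (ex 485, em 535 nm) after overnight lysis in saponin/Triton buffer at room temperature. Cultures at 0.3% parasitemia and 2.5% hematocrit were first exposed to compound for 72 h at 37 C; signals were normalised to artemisinin (0.29 uM) and vehicle wells.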

[3] = qHTS profiling for inhibitors of Plasmodium falciparum (DD2) proliferation (AID 743323); details: lower = more inhibition; at 28.7 µM (top of the series)
How it was run: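 Parasite DNA quantified by SYBR Green fluorescence (ex 485, em 535 nm) after saponin/Triton lysis and overnight dark incubation. Cultures: 0.3% parasitemia, 2.5% hematocrit, 72 h, 37 C; data scaled between DMSO and 0.29 uM artemisinin.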

[4] = qHTS profiling of the MIPE4 collection as inhibitors of Plasmodium falciparum (3D7) proliferation (AID 743344);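 further: scaled between DMSO vehicle wells and 0.29 µM artemisinin as full inhibition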; details: P. falciparum 3D7 in erythrocytes, SYBR Green DNA fluorescence, 72 h; at 28.5 µM (top of the series) unless noted
How it was run: as §1

[5] = qHTS profiling of the MIPE4 collection as inhibitors of Plasmodium falciparum (DD2) proliferation (AID 743345); details: P. falciparum Dd2 in erythrocytes, SYBR Green DNA, 72 h; at 28.5 µM (top of the series) unless noted
How it was run: as §1

[6] = qHTS profiling of the MIPE4 collection as inhibitors of Plasmodium falciparum (DD2) proliferation (Rep 2) (AID 743346); details: P. falciparum Dd2 in erythrocytes, SYBR Green DNA, 72 h; at 28.5 µM (top of the series) unless noted
How it was run: as §1

[7] = qHTS profiling of the MIPE4 collection as inhibitors of Plasmodium falciparum (HB3) proliferation (AID 743347);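 further: plate controls were DMSO vehicle wells for no effect and artemisinin wells for full effect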; details: P. falciparum HB3 in erythrocytes, SYBR Green DNA, 72 h; at 28.5 µM (top of the series) unless noted
How it was run: as §1

[8] = High-throughput drug toxicity screening in the BPDCN cell line Gen2.2 (AID 1224824); details: Gen2.2 BPDCN cells; at 45.8 µM (top of the series) unless noted;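 further: cells exposed to compounds for 48 h before reading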
How it was run: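 Gen2.2 cells (500/well) in phenol red-free RPMI with 10% FBS were exposed to compounds for 48 h at 37 °C, 5% CO2. Viability was read by CellTiter-Glo luminescence and normalized to DMSO (100%) and 9.2 uM bortezomib (0%).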

[9] = High-throughput drug toxicity screening in the BPDCN cell line Cal-1 (AID 1224825); details: Cal-1 BPDCN cell viability, qHTS; at 45.8 µM (top of the series) unless noted
How it was run: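 CellTiter-Glo luminescence after 48 h compound exposure; percent activity scaled with DMSO as 100% and bortezomib (9.2 uM final) as 0%. Cal-1 cells seeded at 500/well in RPMI, 10% FBS, no phenol red.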

[10] = qHTS assay for measurement of the activity of small molecule inhibitors on Zika virus induced Caspase-3 activity in human iPSC derived neural progenitor cells (hNPCs) (AID 1224857; active means well fitted curve in the direction sought with a large enough effect; an effect the other way counts as inactive or inconclusive; further: % of control where 0% means no effect; nearly all actives have a fitted effect of over 65% in size); details: hNPCs ZIKV-induced caspase-3/7, Caspase-Glo luminescence, 6 h; series mostly up to 45.7 µM
How it was run: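 Caspase-3/7 induction by a 6-hour ZIKV infection was quantified with a luminescent Caspase-Glo 3/7 reagent incubated 30 minutes at room temperature. Compounds were preincubated with hNPCs for 1 hour; inhibition was calculated against uninfected and infected control wells.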

[11] = qHTS assay for measurement of the activity of small molecule inhibitors on Zika virus induced Caspase-3 activity in human astrocytoma cells (AID 1224859; active means well fitted curve in the direction sought with a large enough effect; an effect the other way counts as inactive or inconclusive;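 further: plate controls were ZIKV-infected untreated cells for no effect and uninfected cells for full effect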); details: SNB-19 ZIKV-induced caspase-3/7, luminescence, 6 h; series mostly up to 45.7 µM
How it was run: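 In SNB-19 cells plated at 250 cells/well and grown 16-20 h, compounds were applied 1 h before ZIKV (2 FFU/cell). Six hours later caspase-3/7 luminescence was recorded.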

[12] = qHTS profiling for inhibitors of Plasmodium falciparum (HB3) proliferation (AID 743324; active means well fitted curve in the direction sought with a large enough effect; an effect the other way counts as inactive or inconclusive;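 further: 100% = DMSO vehicle wells and 0% = artemisinin-treated control wells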); details: Plasmodium falciparum HB3 blood-stage proliferation; at 28.7 µM (top of the series)
How it was run: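 SYBR Green fluorescence (485 ex/535 em) of lysed cultures, incubated overnight at room temperature in the dark, quantifies parasite DNA. Infected erythrocytes at 0.3% parasitemia and 2.5% hematocrit were exposed 72 h; values normalized to DMSO and 0.29 uM artemisinin controls.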

Row | Structure (SMILES) | Potency [1] | remaining parasite growth % (stronger effect = lower value) [2] | activity, percent of control [3] | parasite growth, % of DMSO control [4] | parasite growth remaining, % of DMSO control (lower = more inhibition) [5] | parasite growth, % of control (lower = inhibition) [6] | growth, % of control [7] | cell viability, % of control (lower = more cytotoxic) [8] | viability (% of control) [9] | Potency [10] | Potency [11] | remaining proliferation (% of control), lower = more inhibition [12]
1 | Nc1ccccc1NC(=O)c1ccc(CNc2nccc(-c3cccnc3)n2)cc1 | 11.8 µM (active) | -1.31% | 0.67% | 5.35% | 7.08% | 7.5% | 2.52% | 12.7% | 5.36% | inactive | inactive | 
2 | Cc1[nH]c2ccccc2c1CCNCc1ccc(C=CC(=O)NO)cc1 | 1.18 µM (active) |  | -0.223% | 4.38% | 7.14% | 6.72% | 2.36% | 7.87% | 7.62% | inactive | inactive | -0.887%
3 | COc1cc2c(Oc3ccc4[nH]c(C)cc4c3F)ncnc2cc1OCCCN1CCCC1 | 18.7 µM (active) | -0.853% | 1.27% | 6.49% | 8.16% | 15.9% | 6.98% | 7.59% | 6.46% | inactive | inactive | 
4 | C[C@@H]1CN(CC(=O)Nc2ccc3c(c2)Cc2cccc(-c4cc(=O)cc(N5CCOCC5)o4)c2S3)C[C@H](C)O1 |  | -0.753% | 3.61% | 7.08% | 20.9% | 9.57% | 2.59% | 11.9% | 13.3% | inactive | inactive | 
5 | Nc1ccc(C(=O)c2cc3c(ccc4ccccc43)[nH]2)cc1 |  | 114% | 98.8% | 292% | 83.6% | 118% | 409% | 66.8% | 8.09% | inactive | inactive | 
6 | Cc1nc2cnc3ccc(C#Cc4cccnc4)cc3c2n1-c1ccc(C(C)(C)C#N)cc1 |  | -1.11% | 0.126% | 4.38% | 7.19% | 13.9% | 3.51% | 3.34% | 16.6% | inactive | inactive | -0.656%
7 | Cc1ccc(CN2CCNCC2)cc1NC(=O)CNc1ccc(F)c(F)c1 |  |  |  | 55.3% | 103% | 63% | 60.8% | 124% | 103% | inactive | inactive | 
8 | Cc1cn(-c2cc(NC(=O)c3ccc(C)c(Nc4nccc(-c5cccnc5)n4)c3)cc(C(F)(F)F)c2)cn1 |  | 3.06% | 12.7% | 6.31% | 8.07% | 27.3% | 7.2% | 231% | 101% | inactive | inactive | 
9 | CNC(=O)c1ccccc1Nc1nc(Nc2ccc(N3CCOCC3)cc2OC)ncc1Cl |  |  |  | 10.8% | 10.3% | 22.9% | 7.48% | 18.7% | 7.05% | inactive | inactive | 
10 | CCc1cc2c(cc1N1CCC(N3CCOCC3)CC1)C(C)(C)c1[nH]c3cc(C#N)ccc3c1C2=O |  |  |  | 12.5% | 8.84% | 33.7% | 12.5% | 258% | 76.4% | inactive | inactive | 
11 | COc1cc(-c2nn(C3CCC(N4CCN(C(C)=O)CC4)CC3)c3ncnc(N)c23)ccc1NC(=O)c1cc2ccccc2n1C (stereo not drawn) |  |  |  | 5.39% | 12.1% | 20.7% | 7.32% | 34.5% | 9.55% | inactive | inactive | 
12 | O=C(Nc1ncc(-c2cc(C(F)F)nn2-c2c(Cl)cccc2Cl)s1)C1CC1 |  |  |  | 10.3% | 26.5% | 31.4% | 19.5% | 23.6% | 9.09% | inactive | inactive | 
13 | Cc1c(Cn2c(C)nc3c(C(=O)O)cc(N4CCOCC4)cc32)cccc1C(F)(F)F |  |  |  | 72.5% | 93.9% | 104% | 124% | 52.8% | 70.7% | inactive | inactive | 
14 | NC(=O)c1c(OCc2c(F)cc(Br)cc2F)nsc1NC(=O)NCCCCN1CCCC1 |  | -0.239% | 17.3% | 47.5% | 74.6% | 42.1% | 5.84% | 24.4% | 4.13% | inactive | inactive | 2.02%
15 | CC(C)[C@H](C(=O)Nc1ccc(C(=O)NO)cc1)c1ccccc1 |  | -0.0537% | 0.199% | 5.04% | 6.95% | 12.7% | 9.39% | 13.6% | 6.36% | inactive | inactive | 0.544%
16 | CC(C)(C)c1cc(NC(=O)Nc2ccc(-c3cn4c(n3)sc3cc(OCCN5CCOCC5)ccc34)cc2)no1 |  |  | 0.456% | 4.46% | 7.47% | 15.2% | 2.53% | 252% | 75.9% | inactive | inactive | 
17 | C=CC(=O)Nc1cc2c(Nc3ccc(F)c(Cl)c3)ncnc2cc1OCCCN1CCOCC1 |  | -0.797% | 10.5% | 31.1% | 16% | 29.7% | 3.29% | 5.62% | 11.2% | inactive | inactive | 1.71%
18 | CCCCCN(CCC12CC3CC(CC(C3)C1)C2)C(=O)NCCCc1ccncc1 |  | 7.44% | 32.6% | 6.26% | 11.7% | 13.6% | 6.74% | 111% | 94.4% | inactive | inactive | 7.47%
19 | Cc1c(C)n(Cc2ccc(-c3ccccc3C(=O)O)cc2)c2ccc(C(=O)N[C@@H](C)c3ccc([N+](=O)[O-])cc3)cc12 |  |  |  | 25.4% | 30.3% | 20.8% | 7.19% | 21.6% | 8.82% | inactive | inactive | 
20 | CN1CC[C@@H](c2c(O)cc(O)c3c(=O)cc(-c4ccccc4Cl)oc23)[C@@H](O)C1 |  |  | 4.17% | 8.91% | 13.5% | 9.93% | 11.3% | 7.16% | 5.59% | inactive | inactive | 4.58%
21 | O=C(Nc1cc(C(F)(F)F)cc(C(F)(F)F)c1)c1cc(Cl)ccc1O |  |  | 0.0029% | 5.26% | 6.62% | 14.1% | 5.57% | 7.43% | 2.38% | inactive | inactive | -0.617%
22 | Cc1ccc(C(N)=O)cc1Nc1nccc(-c2cn(C(C)C)c3cnccc23)n1 |  |  | 0.145% | 5.53% | 6.53% | 7.77% | 3.05% | 4.31% | 3.01% | inactive | inactive | -1.54%
23 | O=C(O)C1(Cc2cccc(Nc3nccs3)n2)CCC(Oc2cccc(Cl)c2F)CC1 (stereo not drawn) |  |  |  | 63.9% | 98.3% | 59.5% | 92% | 88.8% | 33.8% | inactive | inactive | 
24 | Cc1cccc(C=NNc2cc(N3CCOCC3)nc(OCCc3ccccn3)n2)c1 |  | 3.29% | 8.46% | 5.56% | 15.2% | 11.8% | 4.79% | 60.1% | 63.7% | inactive | inactive | 1.85%
25 | CN1CCN(c2cc(C(=O)Nc3ccc4c(c3)-c3c(c(C(N)=O)nn3-c3ccc(F)cc3)CC4)c(Cl)cn2)CC1 |  | -2.46% | 0.473% | 4.93% | 7.41% | 16.2% | 3.51% | 5.17% | 3.02% | inactive | inactive | -0.224%
